Holding throughout (design): species or system human, MV4-11 + K-562 + COLO205 + SK-N-BE2 + OVCAR-8
One assay relates to DDR1. As to conditions: read-out: apparent Kd, n = 1.
Another assay deals with GARS. As to conditions: read-out: apparent Kd; compound concentrations: 100 nM and 1000 nM (sheet 'Samples'), CATDS: 0.27158737746623501; n = 1.
A further assay concerns NTRK1. As to conditions: read-out: apparent Kd; compound concentrations: 100 nM and 1000 nM (sheet 'Samples'), CATDS: 0.40728649446902998; n = 1.
For a further assay, the system named is DCTPP1. Conditions: read-out: apparent Kd, compound concentrations: 100 nM and 1000 nM (sheet 'Samples'), n = 1.
The next assay relates to GSK3A. As to conditions: read-out: apparent Kd, compound concentrations: 100 nM and 1000 nM (sheet 'Samples'), n = 1.
A further assay deals with GSK3B. Conditions: read-out: apparent Kd, compound concentrations: 100 nM and 1000 nM (sheet 'Samples'), n = 1.
The subject of the next assay is HSP90AA1. As to conditions: read-out: apparent Kd; compound concentrations: 100 nM and 1000 nM (sheet 'Samples'), CATDS: 0.187388385432427; n = 1.
Another assay has as its system HSPE1. Conditions: read-out: apparent Kd; compound concentrations: 100 nM and 1000 nM (sheet 'Samples'), CATDS: 0.293791169928867; n = 1.
In the next assay the test system is PGK1. Conditions: read-out: apparent Kd; compound concentrations: 100 nM and 1000 nM (sheet 'Samples'), CATDS: 0.43205738676527899; n = 1.
The next assay concerns PKM. As to conditions: read-out: apparent Kd; compound concentrations: 100 nM and 1000 nM (sheet 'Samples'), CATDS: 9.7600585068996298E-2; n = 1.
The subject of a further assay is FLT3. Conditions: read-out: apparent Kd, compound concentrations: 100 nM and 1000 nM (sheet 'Samples'), n = 1.
For the next assay, the system named is FLT4. As to conditions: read-out: apparent Kd, compound concentrations: 100 nM and 1000 nM (sheet 'Samples'), n = 1.
A further assay deals with JAK2. As to conditions: read-out: apparent Kd; compound concentrations: 100 nM and 1000 nM (sheet 'Samples'), CATDS: 0.17425354278837099; n = 1.
A further assay relates to RET. As to conditions: read-out: apparent Kd, compound concentrations: 100 nM and 1000 nM (sheet 'Samples'), n = 1.
For a further assay, the system named is DDR2. As to conditions: read-out: apparent Kd, n = 1.
The next assay relates to EPHA7. As to conditions: read-out: apparent Kd; compound concentrations: 100 nM and 1000 nM (sheet 'Samples'), CATDS: 8.9054165794135901E-2; n = 1.
The subject of the next assay is EPHB6. As to conditions: read-out: apparent Kd; compound concentrations: 100 nM and 1000 nM (sheet 'Samples'), CATDS: 9.7568833330596599E-2; n = 1.
A further assay concerns T1, DJA1.
T1 construct: gene DNAJA1
Conditions: read-out: apparent Kd; compound concentrations: 100 nM and 1000 nM (sheet 'Samples'), CATDS: 8.5163737412021906E-2; n = 1.

The test system of a further assay is PRKCA. As to conditions: read-out: apparent Kd; compound concentrations: 100 nM and 1000 nM (sheet 'Samples'), CATDS: 0.251821387342202; n = 1.
The next assay has as its system PRKCB. As to conditions: read-out: apparent Kd; compound concentrations: 100 nM and 1000 nM (sheet 'Samples'), CATDS: 0.103783943133635; n = 1.
The test system of another assay is PRKCD. As to conditions: read-out: apparent Kd; compound concentrations: 100 nM and 1000 nM (sheet 'Samples'), CATDS: 0.10441574318923801; n = 1.
The subject of the next assay is PRKCQ. Conditions: read-out: apparent Kd; compound concentrations: 100 nM and 1000 nM (sheet 'Samples'), CATDS: 8.12008674931885E-2; n = 1.
The subject of a further assay is RPS6KA6. Conditions: read-out: apparent Kd; compound concentrations: 100 nM and 1000 nM (sheet 'Samples'), CATDS: 0.17427412228003; n = 1.
Another assay has as its system MAP3K1. Conditions: read-out: apparent Kd; compound concentrations: 100 nM and 1000 nM (sheet 'Samples'), CATDS: 0.16547922944675; n = 1.
For a further assay, the system named is CSNK2A1;CSNK2A3. As to conditions: read-out: apparent Kd; compound concentrations: 100 nM and 1000 nM (sheet 'Samples'), CATDS: 0.33639720251881999; n = 1.
A further assay concerns CSNK2A2. As to conditions: read-out: apparent Kd; compound concentrations: 100 nM and 1000 nM (sheet 'Samples'), CATDS: 0.39667360391151801; n = 1.
Another assay concerns PRKAA2. Conditions: read-out: apparent Kd; compound concentrations: 100 nM and 1000 nM (sheet 'Samples'), CATDS: 0.28519609584928202; n = 1.
[1] abbreviates: compound concentrations:100 nM and 1000 nM (sheet 'Samples').

SMILES strings stand for the structures. Where two headings read alike, the source gives them in different places.

For the compound `FC(F)(F)c1ccc(-c2nn3ncccc3c2-c2ccnc(Nc3ccccc3)n2)cc1` [GW828206X], the potency estimated from few doses was 1130 nM in the assay with DDR1 (compound concentrations: 100 nM and 1000 nM (sheet 'Samples'), CATDS: 0.34932428035118401); 2010 nM in the assay on GARS; 854 nM in the assay with NTRK1.

Regarding `Cn1cc(C2=C(c3cn(C)c4ccc(Cl)cc34)C(=O)NC2=O)c2ccccc21` [RO0317621-000], the potency estimated from few doses with DCTPP1 (CATDS: 8.8642199403974303E-2) was 2010 nM; in the assay on GSK3A (CATDS: 0.126367112680837) it was 423 nM; in the assay on GSK3B (CATDS: 0.11758336701376999) it was 544 nM; in the assay with HSP90AA1 it was 137 nM; with HSPE1, 52.8 nM; in the assay with PGK1 it was 27.6 nM. Besides, the potency estimated from few doses in the assay on PKM is 1180 nM.

As to `CN(c1ccc2c(c1)nc(NCc1ccccc1)n2C)c1ccnc(Nc2ccc(CS(C)(=O)=O)cc2)n1.Cl` [GW811603A], the potency estimated from few doses in the assay with DDR1 (compound concentrations: 100 nM and 1000 nM (sheet 'Samples'), CATDS: 0.142121036969732) was 962 nM; in the assay with FLT3 (CATDS: 0.139763894659995) it was 1030 nM; with FLT4 (CATDS: 0.42297219111770701) it was 63.4 nM; with JAK2, 465 nM; in the assay with RET (CATDS: 0.369571760306865), 79.9 nM.

For the compound `Nc1ncnc2occ(-c3ccc(NC(=O)Nc4cccc(C(F)(F)F)c4)cc3)c12` [GW795493X], the potency estimated from few doses was 405 nM in the assay with DDR1 (compound concentrations: 100 nM and 1000 nM (sheet 'Samples'), CATDS: 0.13274475237022501); 681 nM in the assay on DDR2 (compound concentrations: 100 nM and 1000 nM (sheet 'Samples'), CATDS: 0.11447916272035); 2220 nM in the assay on EPHA7; 1350 nM in the assay on EPHB6; 229 nM in the assay with FLT3 (CATDS: 0.15949914238657301); 34.6 nM with FLT4 (CATDS: 0.353383658165352). The potency estimated from few doses in the assay on RET (CATDS: 0.464290470493195) is 21.6 nM.

Take `COC(=O)Nc1nc2ccc(Oc3ccc(NC(=O)Nc4cccc(Cl)c4)cc3)cc2[nH]1.Cl` [GW589961A]: the potency estimated from few doses is 199 nM in the assay on DDR1 (compound concentrations: 100 nM and 1000 nM (sheet 'Samples'), CATDS: 0.527903704232491); 1550 nM with DDR2 (compound concentrations: 100 nM and 1000 nM (sheet 'Samples'), CATDS: 0.19207540013006); 874 nM in the assay with FLT3 (CATDS: 0.237161124657183); 1140 nM with RET (CATDS: 0.213543633827599).

Turning to `Cn1cc(C2=C(c3cn(CCCCN)c4ccccc34)C(=O)NC2=O)c2ccccc21` [RO0317888-000], the potency estimated from few doses in the assay on DCTPP1 (CATDS: 8.2242786873404694E-2) is 1870 nM; in the assay with DJA1 it was 1670 nM; in the assay on GSK3A (CATDS: 0.120025904024986), 700 nM; in the assay on GSK3B (CATDS: 0.13279399425104901) it was 570 nM; in the assay with PRKCA, 200 nM; with PRKCB, 970 nM. Also, the potency estimated from few doses in the assay on PRKCD is 956 nM; with PRKCQ, 1960 nM; with RPS6KA6 it was 351 nM.

In the case of `Cc1cn(-c2cc(NC(=O)c3ccc4c(c3)CN(c3cncnc3)C[C@@H]4C)cc(C(F)(F)F)c2)cn1` [D2202-1], the potency estimated from few doses is 494 nM in the assay with DDR1 (setting [1]) and 915 nM in the assay with DDR2 (setting [1]).

As to `CN(c1ccc2c(c1)nc(NCc1ccc(F)cc1)n2C)c1ccnc(Nc2ccc(CS(C)(=O)=O)cc2)n1.Cl` [GW813244A], the potency estimated from few doses is 841 nM in the assay on DDR1 (compound concentrations: 100 nM and 1000 nM (sheet 'Samples'), CATDS: 0.20099617628952601); 166 nM with FLT4 (CATDS: 0.39951332259871902); 1840 nM in the assay on MAP3K1; 163 nM with RET (CATDS: 0.40344037001579403).

As to `CC1=C(C(=O)Nc2ccc3[nH]ncc3c2)C(c2ccc(F)cc2)NC(=O)N1` (centres unmarked) [GSK180736A], the potency estimated from few doses in the assay on CSNK2A1;CSNK2A3 is 978 nM; with CSNK2A2, 718 nM; with PRKAA2, 1410 nM.

Source of the values: article PMC11062922 (Nature Chemical Biology, 2023).
